Results filed as inconclusive are left out. A number with no mark means an inactive call. Activity calls are given as the source filed them. Calls come from the whole dose curve; as a rule, active = well fitted curve in the direction sought with a large enough effect in the signal ratio in the repeat runs (not every such curve was filed as active); inconclusive = weak or mixed curves, or effect the other way; inactive = no such curve, though single readings can be large or run the other way; the % refers to the signal ratio.
Target: Estrogen receptor (Homo sapiens) (UniProt P03372)
Assay: qHTS assay to identify small molecule antagonists of the estrogen receptor alpha (ER-alpha) signaling pathway (AID 743069)
Conditions: HEK293 ER-alpha-UAS-bla, beta-lactamase ratio, antagonist mode; series mostly up to 69.4 µM; activity, negative = inhibition: at the top concentration
From the text: National Center for Advancing Translational Sciences [NCATS]
NIH Chemical Genomics Center [NCGC]
U.S. Environmental Protection Agency [EPA]
National Institutes of Environmental Health Sciences [NIEHS]
National Toxicology Program [NTP]
U.S. Food and Drug Administration [FDA]
Estrogen receptor (ER), a nuclear hormone receptor, plays an important role in development, metabolic homeostasis and reproduction. Two subtypes of ER, ER-alpha and ER-beta have similar expression patterns with some uniqueness in both types. Endocrine disrupting chemicals (EDCs) and their interactions with steroid hormone receptors like ER causes disruption of normal endocrine function. To identify the compounds that inhibit ER signaling, an ER-alpha-UAS-bla GripTiteTM cell line (Invitrogen, Carlsbad, CA, USA) containing a beta-lactamase reporter gene under the control of an Upstream Activator Sequence (UAS) stably integrated into HEK293 cells was used to screen the Tox21 10K compound library.
Tox21 Assay Protocol Summary:
ER-alpha-bla cells were cultured in assay medium containing 2% charcoal stripped FBS overnight in the culture flasks before the assay was performed. The cells were dispensed at 5,000 cells/5 uL of assay medium per well into black wall/clear-bottom 1536-well plates using a Multidrop Combi (ThermoFisher Scientific, Waltham, MA) dispenser. After the assay plates were incubated at a 37C and 5% CO2 for 4 hr, 23 nL of compounds dissolved in DMSO, positive controls or DMSO only was transferred to the assay plate by a Pintool station (Kalypsys, San Diego, CA), followed by addition of 1 uL of 17beta-estradiol in assay medium using a Flying Reagent Dispenser (Aurora Discovery, San Diego, CA). The plates were incubated at 37C and 5% CO2 for 18 hr. Then 1 uL of LiveBLAzerTM B/G FRET substrate was added using a Flying Reagent Dispenser, the plates were incubated at room temperature for 2 hours, and fluorescence intensity was measured by an Envision plate reader (PerkinElmer, Shelton, CT).
% is set by controls: 0 for no effect and ±100 for the full control effect.

Chain of Estrogen receptor (Homo sapiens) (P03372 whole entry, looked up): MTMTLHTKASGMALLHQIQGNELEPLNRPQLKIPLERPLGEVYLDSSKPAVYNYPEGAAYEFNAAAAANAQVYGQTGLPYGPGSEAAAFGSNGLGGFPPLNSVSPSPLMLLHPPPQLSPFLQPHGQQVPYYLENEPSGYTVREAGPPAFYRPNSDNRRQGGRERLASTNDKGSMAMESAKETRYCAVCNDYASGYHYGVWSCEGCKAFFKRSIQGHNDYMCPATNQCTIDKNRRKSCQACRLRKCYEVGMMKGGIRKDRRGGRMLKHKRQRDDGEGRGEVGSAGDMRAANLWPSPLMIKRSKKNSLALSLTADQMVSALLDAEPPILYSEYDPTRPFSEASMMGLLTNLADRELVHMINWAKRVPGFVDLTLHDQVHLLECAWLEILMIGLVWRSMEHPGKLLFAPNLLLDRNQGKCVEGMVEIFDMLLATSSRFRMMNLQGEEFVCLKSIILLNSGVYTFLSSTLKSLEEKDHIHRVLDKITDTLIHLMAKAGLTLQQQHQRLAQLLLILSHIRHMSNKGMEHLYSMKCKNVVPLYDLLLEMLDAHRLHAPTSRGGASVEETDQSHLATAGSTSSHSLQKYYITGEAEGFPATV

Question: `C=C(C)CS(=O)(=O)O` was tested. Which “activity, negative = inhibition” value did it give?
Answer: Its value is 5.53%.

Question: For `CC1(C)C(O)C(C)(C)C1O` (stereo not given), which “activity, negative = inhibition” value is on record?
Answer: Its value is 30.6%.

Question: For `OC(CCN1CCCCC1)(c1ccccc1)C1CC2C=CC1C2` (stereo not given), which outcome is on record?
Answer: Its outcome is “inactive”.

Question: For `NC(CSCC(=O)O)C(=O)O` (stereo not given), which “activity, negative = inhibition” value is on record?
Answer: Its value is 4.03%.

Question: For `CC(C(=O)O)c1ccc(CC2CCCC2=O)cc1` (stereo not given), which “activity, negative = inhibition” value is on record?
Answer: Its value is 3.48%.

Question: For `CC(C)NC(=O)NC(C)C`, which “activity, negative = inhibition” value is on record?
Answer: The value was 29.9%.

Question: With `O=C1CCCN1C1CCCCC1` as the compound, how does the “activity, negative = inhibition” value read?
Answer: The value was 37.6%.

Question: `Nc1cc(=O)[nH]c(N)n1` was tested. Which “activity, negative = inhibition” value did it give?
Answer: The value was -10.5%.

Question: For `CC(=O)OCC(=O)[C@@]1(O)CC[C@H]2[C@@H]3CCC4=CC(=O)CC[C@]4(C)[C@H]3C(=O)C[C@@]21C`, which “activity, negative = inhibition” value is on record?
Answer: The value was 3.61%.

Question: Which “activity, negative = inhibition” value does the source give for `O=C(O)COc1nn(Cc2ccccc2)c2ccccc12` here?
Answer: Its value is -6.94%.

Question: Which “activity, negative = inhibition” value does the source give for `COc1ccccc1OCC(O)CN1CCN(CC(=O)Nc2c(C)cccc2C)CC1` (stereo not given) here?
Answer: The value was 10.3%.

Question: With `O=C1OC(=O)C2CCCCC12` (stereo not given) as the compound, how does the “activity, negative = inhibition” value read?
Answer: Its value is -3.44%.

Question: `CCCCCCOC(=O)CCCCC(=O)OCCCCCC` was tested. Which “activity, negative = inhibition” value did it give?
Answer: Its value is 5.82%.

Question: `FC1(F)C(F)(F)C(F)(F)C2(F)C(F)(F)C(F)(F)C(F)(F)C(F)(F)C2(F)C1(F)F` (stereo not given) was tested. Which “activity, negative = inhibition” value did it give?
Answer: Its value is -2.68%.

Question: With `COCCCOCCCOC` as the compound, how does the “activity, negative = inhibition” value read?
Answer: Its value is 13.2%.

Question: For `CN(C)CCCNCCCN(C)C`, which “activity, negative = inhibition” value is on record?
Answer: The value was 23.4%.

Question: With `O=c1n(CCO)c(=O)n(CCO)c(=O)n1CCO` as the compound, how does the outcome read?
Answer: The outcome was “inactive”.

Question: Which “activity, negative = inhibition” value does the source give for `CC(=O)c1ccccc1O` here?
Answer: Its value is 6.45%.

Question: For `CCOC(=O)Nc1ccc(NCc2ccc(F)cc2)nc1N`, which outcome is on record?
Answer: Its outcome is “inactive”.

Question: How did the “activity, negative = inhibition” value turn out when `CC(C[N+](C)(C)C)OC(N)=O` (stereo not given) was run?
Answer: The value was 6.91%.

Question: With `CCCCCCCCCCCCCCCCC` as the compound, how does the “activity, negative = inhibition” value read?
Answer: The value was 24.7%.

Question: For `CCOC(=O)c1cccc(N)c1`, which “activity, negative = inhibition” value is on record?
Answer: The value was 13.1%.

Question: How did the “activity, negative = inhibition” value turn out when `CCOC(=O)CCC(C)=O` was run?
Answer: Its value is 21.3%.

Question: How did the “activity, negative = inhibition” value turn out when `CCO[Si](CCC1CCC2OC2C1)(OCC)OCC` (stereo not given) was run?
Answer: The value was 9.89%.

Question: How did the “activity, negative = inhibition” value turn out when `Nc1ccc(S(=O)(=O)Nc2ccnn2-c2ccccc2)cc1` was run?
Answer: Its value is 5.07% [at 32.6 µM].

Question: `C=C[Si](OC(=C)C)(OC(=C)C)OC(=C)C` was tested. Which “activity, negative = inhibition” value did it give?
Answer: Its value is -27.5%.

Question: For `C[C@@H]1CCN(C(=O)[C@H](CCCN=C(N)N)NS(=O)(=O)c2cccc3c2NC[C@H](C)C3)[C@@H](C(=O)O)C1`, which “activity, negative = inhibition” value is on record?
Answer: The value was 5.61%.

Question: `CC(C)(C)NCCNC(C)(C)C` was tested. Which “activity, negative = inhibition” value did it give?
Answer: Its value is -16.4%.

Question: `CCC(=O)OC(C)c1ccccc1` (stereo not given) was tested. Which “activity, negative = inhibition” value did it give?
Answer: Its value is 34.2%.

Question: `COc1c(N2C[C@@H]3CCCN[C@@H]3C2)c(F)cc2c(=O)c(C(=O)O)cn(C3CC3)c12` was tested. Which outcome did it give?
Answer: The outcome was “inactive”.

Question: `OCCOc1ccc(OCCO)cc1` was tested. Which “activity, negative = inhibition” value did it give?
Answer: Its value is 8.93% [at 79.1 µM].

Question: How did the “activity, negative = inhibition” value turn out when `CC1=CC(C)C(C=O)CC1` (stereo not given) was run?
Answer: Its value is 1.29%.

Question: `N[C@@H](C(=O)N[C@@H]1C(=O)N2C(C(=O)O)=C(Cl)CS[C@H]12)c1ccccc1` was tested. Which “activity, negative = inhibition” value did it give?
Answer: Its value is -6.17%.

Question: For `CCN1CCC[C@H]1CNC(=O)c1c(O)c(Cl)cc(Cl)c1OC`, which “activity, negative = inhibition” value is on record?
Answer: The value was 7.33%.

Question: `CC(C)(O)C(=O)c1ccccc1` was tested. Which “activity, negative = inhibition” value did it give?
Answer: The value was 35.3%.

Question: For `Nc1nc2c(ncn2COC(CO)CO)c(=O)[nH]1`, which “activity, negative = inhibition” value is on record?
Answer: Its value is -6.18% [at 32.6 µM].

Question: How did the “activity, negative = inhibition” value turn out when `NC(=O)Nc1ccccc1` was run?
Answer: Its value is -10.8%.

Question: With `Cn1cc(S(C)=O)c(=O)c2ccc(F)cc21` (stereo not given) as the compound, how does the “activity, negative = inhibition” value read?
Answer: The value was -5.69%.

Question: `CC(=O)CC(C)(C)C1CCCCC1` was tested. Which “activity, negative = inhibition” value did it give?
Answer: The value was -13.4%.

Question: How did the “activity, negative = inhibition” value turn out when `c1cnc(N2CCN(Cc3ccc4c(c3)OCO4)CC2)nc1` was run?
Answer: The value was 9.48%.
